SARS PLP yeast = inhibitors of SARS-CoV papain-like protease in yeast | S. cerevisiae expressing SARS-CoV PLpro, growth rescue | Potency, µM (highest dose often 32.9 µM), without a hit: top-dose activity, positive = growth rescue, usual class: activators | 0.19% of 330,000 active; calls by dose curve; note: potency is the fitted concentration of half-maximal effect; 0% is about no effect; nearly all actives have a fitted effect of over 55% in size
Pf growth 48h = P. falciparum growth inhibition at 48 hours (one generation) | P. falciparum luciferase growth in erythrocytes, 48 h | Potency, µM (highest dose often 28.7 µM), for inactives: top-dose activity change, negative = inhibition, most hits filed as inhibitors | 5.9% of 310,000 active | AID 504832; note: potency is the fitted concentration of half-maximal effect; % is set by controls: 0 for no effect and ±100 for the full control effect
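A one-generation exposure of luciferase-tagged malaria parasites in RPMI 1640/Albumax erythrocyte culture, 37 C and 5% CO2. Inhibition is inferred from decreased luminescence after adding detection reagent.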
HCV inhibitor = blocks hepatitis C virus | Huh7.5.1 HCVcc-Cre infection, luciferase reporter, 44 h | Potency, µM (doses to about 41.8 µM), inactives show top-dose activity change, negative = inhibition, usual class: inhibitors | 3.4% of 340,000 active; note: potency is the fitted concentration of half-maximal effect; % is set by controls: 0 for no effect and ±100 for the full control effect
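Compounds are dispensed onto cells plated 4 h earlier at 1,000 per well, with HCVcc-Cre virus (about 0.5 moi) added next. Following 44 h of culture, luminescent signal is measured for 15 sec after 15 min with substrate at room temperature.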
Pf growth 96h = inhibits malaria parasite growth, 96 h | P. falciparum luciferase reporter growth, 96 h | Potency, µM (doses to about 28.7 µM), for inactives: top-dose activity change, negative = inhibition, usual class: inhibitors | 6.9% of 320,000 active | AID 504834; note: potency is the fitted concentration of half-maximal effect; % is set by controls: 0 for no effect and ±100 for the full control effect
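Compounds incubated with erythrocytes infected by luciferase-expressing P. falciparum (2% hematocrit, 0.05% parasitemia final) for 96 hours, 37 C in 5% CO2. Growth inhibition scored as decreased luciferase luminescence.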
HCMV inh = inhibitors of human cytomegalovirus; 4.5% of 410,000 active; AID 1259415; activity change, negative = inhibition, % at 57.5 µM; HFF cells, HCMV-luciferase reporter, 72 h; active compounds read low; in the data active = activity change below about -60%; inconclusive = no clear call, values can overlap the other calls; inactive = above about -39%; note: % is set by controls: 0 for no effect and ±100 for the full control effect
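Human foreskin fibroblasts infected with luciferase-reporter HCMV at MOI 1 PFU/cell, compounds at two doses. Luciferase measured 72 h post infection; normalized to buffer-only basal and Salinomycin (10uM) controls.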
Sm TGR block = blocks Schistosoma mansoni thioredoxin glutathione reductase. Q962Y6. purified TGR, DTNB reduction, TNB absorbance 405 nm. Potency, µM (series often up to 114 µM), for inactives: at the highest dose activity change, negative = inhibition, hits mostly inhibitors. 3% of 360,000 active. AID 485364; note: potency is the fitted concentration of half-maximal effect; % is set by controls: 0 for no effect and ±100 for the full control effect; nearly all actives have a fitted effect of over 60% in size
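TGR 20 nM + NADPH 100 uM (dispensed conc.), cpd preinc 15 min RT; start with NADPH (500 uM addition) then DTNB (15 mM addition). Kinetic TNB absorbance, 405 nm filter. Four-parameter Hill fit across titration.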
* marks the source's active call; other numbers are inactive results; ? = inconclusive; nt = no result given; [ ] = another dose, or the depositor's remark. The list is not random: actives were taken first. Their share in the collection is about 15%. Unless noted, calls come from the whole dose curve; as a rule, active = well fitted curve in the direction sought with a large enough effect; inconclusive = small, poorly fitted or top-dose-only effect, or another doubt; inactive = no such curve, though single readings can be large; an effect the other way counts as inactive or inconclusive.

SMILES	SARS PLP yeast	Pf growth 48h	HCV inhibitor	Pf growth 96h	HCMV inh	Sm TGR block
O=C(OCc1ccc([N+](=O)[O-])cc1)c1cc([N+](=O)[O-])ccc1N1CCOCC1	1.1%	?	4.47µM*	?	-26.8	-35.0%
Cn1c(=O)n(C)c2cc(/C=N/n3cnnc3)ccc21	11.3%	23.1%	4.5%	5.86µM*	151.5	2.5%
O=C(O)CSc1c2c(nc3cc(C(=O)N4CCOCC4)ccc13)CCCC2	-1.4%	16.5%	13.2%	-7.1%	35.2	4.8%
COc1ccc(C(=O)N2CCN(c3cccc(C)c3C)CC2)cc1S(=O)(=O)NC1CC1	0.7%	-79.3%	?	?	-17.4	?
O=C(O)c1ccc(Cl)c(NCc2cccs2)c1	1.4%	0.2%	7.2%	-24.8%	2.3	-2.4%
COc1ccc(C2C(C(=O)OC(C)C)=C(C)N=c3s/c(=C\c4cccs4)c(=O)n32)cc1 (stereo unspecified)	?	?	7.4%	?	-10.0	-7.2%
COc1ccc(C2C=C(c3ccc(Br)cc3)Nc3nnnn32)c(OC)c1 (stereo unspecified)	nt	nt	nt	nt	-72.1*	-24.4%
CCC(c1nnnn1CCOC)N1CCN(c2cccc(C(F)(F)F)c2)CC1 (stereo unspecified)	0.4%	?	8.5%	2.33µM*	8.0	-10.4%
Nc1nc(NCc2ccco2)nc(N2CCN(Cc3ccccc3)CC2)c1[N+](=O)[O-]	0.4%	-13.2%	?	?	-27.8	6.3%
COc1ccc2nc(C)[nH]c(=O)c2c1	-8.8%	7.6%	-5.2%	0.0%	-23.6	-14.0%
O=C(NCC1CCCO1)c1cc(C(=O)C2CCCCC2)c[nH]1 (stereo unspecified)	-4.1%	?	23.9%	?	93.6	-2.4%
CC(CC(=O)c1ccccc1)=NCC(O)CN=C(C)CC(=O)c1ccccc1 (stereo unspecified)	nt	nt	nt	nt	-0.8	nt
CCc1cccc(CC)c1NC(=O)CSc1nc2ccc(N3C(=O)C4C5C=CC(C5)C4C3=O)cc2s1 (stereo unspecified)	-0.1%	0.0%	11.2µM*	nt	?	?
NC(=O)c1c(Br)n(C2OC(CO)C(O)C2O)c2ncnc(N)c12 (stereo unspecified)	nt	nt	?	nt	-83.0*	nt
c1ccc2c(c1)[nH]c1c(N3CCC4(CC3)OCCO4)ncnc12	-16.4%	nt	7.08µM*	?	nt	2.5%
CCN(C[C@H]1N[C@@](CC)(C(=O)OC)[C@H]2C(=O)N(C)C(=O)[C@@H]12)C(=O)Nc1ccc(OC)cc1	1.0%	nt	-55.4%	nt	-8.1	nt
CCOc1ccc(CNCCCSc2ncccn2)cc1OC	0.6%	3.9%	-20.8%	?	69.1	-0.7%
CC(=O)c1sc(NS(=O)(=O)c2ccc(C)cc2)nc1C	1.2%	13.9%	4.4%	-9.6%	-18.1	-0.9%
CCN1CCc2nc(N)sc2C1	-0.1%	-2.6%	5.4%	-5.5%	?	-8.1%
COC(=O)c1ccc(C(=O)OC)c(NC(=O)c2cnn3c(C(F)F)cc(-c4ccc(C)cc4)nc23)c1	nt	nt	nt	nt	9.3	0.8%
COc1ccc(N(CC(=O)N/N=C(\C)c2ccc(OC)c(OC)c2)S(=O)(=O)c2ccccc2)cc1	1.5%	nt	-20.5%	41.8%	-33.9	10.2%
CCc1nc2ccc(C(=O)NCc3cc(OC)ccc3OC)cc2nc1CC	nt	nt	nt	nt	33.6	4.0%
CC(C)Oc1ccc(/C=N/NC(=O)C(CSCc2ccccc2)NC(=O)c2ccc([N+](=O)[O-])cc2)cc1 (stereo unspecified)	-8.5%	11.7µM*	?	?	nt	-11.6%
CCc1ccc(/C=N/NC(=O)c2cc(C3CC3)nc3ccccc23)s1	4.2%	nt	8.91µM*	?	-28.4	-3.6%
CC(C)CNS(=O)(=O)c1ccc(S(=O)(=O)N2CCCN(Cc3ccccc3)C2)cc1	1.4%	11.7µM*	-6.4%	10.3%	-3.2	-2.0%
SMILES	SARS PLP yeast	Pf growth 48h	HCV inhibitor	Pf growth 96h	HCMV inh	Sm TGR block
Cc1cccc(-c2nc3scc(CCNC(=O)c4ccccc4Cl)n3n2)c1	nt	nt	nt	nt	17.1	4.7%
O=C(O)c1cc2c(ccc3ccccc32)oc1=O	8.7%	nt	nt	0.2%	-24.0	-7.5%
COc1ccccc1C1C=C(c2ccc(Cl)cc2)Nc2nc(NS(C)(=O)=O)nn21 (stereo unspecified)	-8.2%	9.2%	16.1%	5.6%	nt	39.8µM*
O=C(Nc1ncc([N+](=O)[O-])s1)c1ccc2c(c1)OCO2	-12.7%	4.8%	-22.0%	3.7%	-92.9*	4.6%
COC(=O)c1cn(NC(=O)c2cc(OC)c(OC)c(OC)c2)c(=O)c2ccccc12	-1.5%	3.7%	-12.8%	3.29µM*	?	7.2%
COc1ccc(CC(=O)Nc2sc3c(c2C(=O)Nc2c(C)cccc2C)CCCCC3)cc1	nt	nt	nt	nt	-70.4*	4.5%
COc1cccc(CNc2nc3cc(-c4ccc(F)cc4)sc3c(=O)n2C)c1OC	nt	nt	nt	nt	-71.4*	nt
COc1ccc(-c2cc(C(=O)Nc3ccc(OC)c(OC)c3)[nH]n2)c(C)c1	nt	nt	nt	nt	25.5	nt
COc1ccc(-c2cc(NC=O)c3ncc(-c4ccc(OC)c(OC)c4)n3c2)c(OC)c1	nt	nt	nt	nt	-74.3*	nt
Cc1ccc(S(=O)(=O)Nc2nc(C)c(C(=O)NN)s2)cc1	-0.4%	50.9%	13.4%	0.0%	-1.0	70.8µM*
O=C1[C@@H]2C(c3cccnc3)=NO[C@@H]2C(=O)N1c1ccc(Br)cc1	-5.6%	4.1%	15.1%	27.9%	11.7	3.55µM*
CC(C)(C)CC(=O)Nc1nnc2n1CCS2	nt	nt	nt	nt	-7.5	9.9%
Cc1ccc2c3c(cccc13)-c1ccccc1C2=O	-24.9%	31.1%	5.62µM*	306.5%	16.1	7.6%
N#Cc1ccc(OCC(=O)N2CCN(c3ccc(C(F)(F)F)cn3)CC2)cc1	6.7%[6.58 µM]	?	15.1%	4.15µM*	?	7.7%
C=CCNc1c2c(nc3nnnn13)CCCC2	0.9%	11.3%	5.0%	104.2%	43.7	-2.9%
COCC(=O)Nc1ccc(N2CCCC2)c(S(=O)(=O)Nc2ccccc2OC)c1	0.5%	2.62µM*	2.8%	5.22µM*	0.0	4.8%
COc1cccc(-c2cc(NC=O)c3ncc(-c4ccc(OC)c(OC)c4)n3c2)c1	nt	nt	nt	nt	221.2	nt
Cn1cc(Br)c(NC(=O)/C=C/C(=O)O)n1	0.6%	-0.9%	16.8%	21.6%	11.6	0.631µM*
O=C(COc1ccc([N+](=O)[O-])cc1)NNC(=O)Nc1cccc(F)c1	-6.9%	-27.6%	6.0%	2.9%	20.0	3.2%
